Measured values: PMC4336329 (PLoS ONE, 2015)
The whole screen tested about 310,000 compounds, of which about 14,000 (4.5%) showed an effect of 50% or more. The effect is printed as a negative number. The sample holds strong results, similar compounds and a random draw of the others, so the mix is not that of the screen.

The molecules below were run against human ether-à-go-go-related gene (hERG) potassium channel (human, UniProt Q12809) (assay: primary screen, population patch clamp on CHO cells stably expressing hERG; higher = less effect of the substance).
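Note: peak tail current of the secondary pulse compared with the same well before compound.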

Chain of human ether-à-go-go-related gene (hERG) potassium channel (Q12809 whole entry, looked up): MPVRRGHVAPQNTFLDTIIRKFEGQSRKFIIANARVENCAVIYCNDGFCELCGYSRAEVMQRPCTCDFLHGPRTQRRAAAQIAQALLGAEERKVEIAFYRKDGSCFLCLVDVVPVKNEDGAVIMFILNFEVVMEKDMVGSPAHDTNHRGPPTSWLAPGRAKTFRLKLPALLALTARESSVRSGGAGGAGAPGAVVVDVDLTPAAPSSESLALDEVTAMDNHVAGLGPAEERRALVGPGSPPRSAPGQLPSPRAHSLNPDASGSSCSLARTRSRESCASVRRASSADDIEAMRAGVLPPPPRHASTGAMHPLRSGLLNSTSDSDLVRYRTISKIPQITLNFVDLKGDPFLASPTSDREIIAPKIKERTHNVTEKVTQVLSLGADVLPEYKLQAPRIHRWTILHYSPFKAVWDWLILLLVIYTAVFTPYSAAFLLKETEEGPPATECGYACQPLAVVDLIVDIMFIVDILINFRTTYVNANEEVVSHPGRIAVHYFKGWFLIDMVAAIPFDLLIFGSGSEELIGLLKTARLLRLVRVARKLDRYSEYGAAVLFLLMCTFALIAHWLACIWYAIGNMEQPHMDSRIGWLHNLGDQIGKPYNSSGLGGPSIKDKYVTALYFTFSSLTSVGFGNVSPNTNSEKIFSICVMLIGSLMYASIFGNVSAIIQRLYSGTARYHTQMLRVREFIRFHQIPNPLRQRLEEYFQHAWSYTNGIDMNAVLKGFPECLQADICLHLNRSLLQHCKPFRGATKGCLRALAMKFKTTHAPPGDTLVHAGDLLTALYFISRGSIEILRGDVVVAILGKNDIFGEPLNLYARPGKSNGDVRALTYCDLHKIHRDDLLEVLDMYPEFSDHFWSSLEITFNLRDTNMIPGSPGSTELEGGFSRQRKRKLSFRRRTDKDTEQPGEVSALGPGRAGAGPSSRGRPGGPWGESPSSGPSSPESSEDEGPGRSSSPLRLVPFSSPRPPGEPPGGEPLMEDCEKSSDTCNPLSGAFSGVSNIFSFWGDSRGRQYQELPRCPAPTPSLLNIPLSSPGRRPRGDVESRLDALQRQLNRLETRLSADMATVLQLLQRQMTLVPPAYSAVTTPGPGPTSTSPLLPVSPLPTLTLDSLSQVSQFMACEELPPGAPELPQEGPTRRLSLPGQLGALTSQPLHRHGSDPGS

SMILES | hERG current change (%, negative = inhibition) at 10uM
CSc1ccccc1OCc1cc(C(=O)NCCn2nc(C)cc2C)no1 | -0.00922%
CS(=O)(=O)N(CC(=O)NCCC1=CCCCC1)c1cccc([N+](=O)[O-])c1 | -32.4%
O=C(Nc1ccccc1F)C1(c2ccccc2)CC1(Cl)Cl (stereo not shown) | -70%
CN1CCN(CCC(=O)Nc2ccccc2Cl)CC1 | -1.75%
Cc1cc(Cl)c2oc(C(=O)N(C)CCCCN3CCOCC3)c(C)c2c1 | -46%
OC1(C(F)(F)F)CC(c2ccc3ccccc3c2)=NO1 (stereo not shown) | 4.45%
CCOc1ccc(CCNC(=O)/C=C/c2ccco2)cc1OCC | -70%
O=S(=O)(NCC(c1ccco1)N1CCN(c2ccccc2F)CC1)c1ccc(F)cc1 (stereo not shown) | -11.2%
CC1CC(C)CN(CCCNC(=O)Cn2cccc2C(=O)c2ccccc2)C1 (stereo not shown) | -63.1%
O=C(CC1C(=O)NCCN1CC1CCCCC1)NCc1cc(F)ccc1F (stereo not shown) | 1.77%
CC(C)CN(C(=O)COC(=O)c1ccc(Br)cc1)c1c(N)n(Cc2ccccc2)c(=O)[nH]c1=O | -2.83%
CCOc1ccc(CN2CCN(Cc3ccsc3)C(CCO)C2)cc1CO (stereo not shown) | -39.4%
COc1cccc(C(=O)NCCC(=O)NCc2cc(=O)n(C)c(=O)n2C)c1 | 13.9%
COc1cc(Br)c(CN2CCCN(C)CC2)cc1OC | -0.597%
CCN1CCN(c2ccc(S(=O)(=O)N3CCCCC3)cc2NC(=O)/C=C/c2ccc([N+](=O)[O-])cc2)CC1 | -70.8%
C1=C(c2ccccc2)CCN(c2nc3ccccc3n3cnnc23)C1 | -8.21%
Cc1ccccc1C(=O)NC(=S)NCC1CCCO1 (stereo not shown) | 12%
Cc1c(C(=O)Nc2cccc(S(=O)(=O)N3CCCC3)c2)oc2ccccc12 | 5.98%
COc1ccc(NC(=O)CS(=O)CC(=O)Nc2ccc(OC)c(OC)c2)cc1 (stereo not shown) | 10.9%
Cc1ccccc1N1CCN(CC(=O)NCc2ccc(Cl)cc2)CC1 | -27%
COc1ccc(C2/C=C\CN(C(=O)c3ccccc3)[C@H](Cc3ccccc3)C(=O)N2Cc2ccc(F)cc2)cc1 (stereo partly shown) | 17%
Nc1ccc(N2CCOCC2)c(Cl)c1 | 1.49%
O=C(OCC(=O)c1c[nH]c2ccccc12)c1cc2ccccc2cc1O | 1.38%
CC12CCC(=O)N1C(C(=O)OCC(=O)Nc1cccc(Br)c1)CS2 (stereo not shown) | 6.89%
CSc1n[nH]c(NCc2cccs2)n1 | 8.8%
O=C(CN1CCN(c2ccccc2)CC1)N/N=C/c1cccc(F)c1 | 4.27%
Cc1nn(Cc2ccccc2)c(Cl)c1/C=C/C(=O)OC(C)C(=O)N1CCCC1 (stereo not shown) | 18.7%
O=C1C2C3C=CC(C4CC34)C2C(=O)N1/N=C/c1ccc(-c2ccc(Cl)cc2[N+](=O)[O-])o1 (stereo not shown) | -13.5%

SMILES | hERG current change (%, negative = inhibition) at 10uM
Cc1ccccc1NC(=O)C(C)N1C(=O)c2ccccc2C1=O (stereo not shown) | 14.7%
COCCN(C(=O)CSc1nnc(-c2ccccc2C)n1C)c1c(N)n(Cc2ccccc2)c(=O)[nH]c1=O | 38.4%
COc1ccc(S(=O)(=O)NCC(c2ccco2)N2CCOCC2)cc1 (stereo not shown) | -19.1%
CN1CCCC(C(O)(c2ccccc2)c2ccccc2)C1 (stereo not shown) | 16.3%
Nc1cc(=O)[nH]c(SCc2ccccc2Cl)n1 | 3.76%
O=S(=O)(CCc1nc2ccccc2o1)c1ccc(Cl)c(Cl)c1 | 13.4%
Cc1[nH]c(-c2ccc(F)cc2)cc1C(=O)N1CCN(c2cccc(Cl)c2)CC1 | -12%
CN1CCN(c2ccccc2NC(=O)c2ccc([N+](=O)[O-])o2)CC1 | -69.6%
Cc1nnc(SCC(=O)NCC2CCCO2)n1-c1ccccc1 (stereo not shown) | -4.28%
Clc1cccc(-c2nc(NCCCN3CCOCC3)c3ccccc3n2)c1 | -10.1%
Cc1cccc(-c2ncc(CN3CCCC(CO)(Cc4cccc(Cl)c4)C3)cn2)c1 (stereo not shown) | -20.6%
COc1ccc(NC(=O)CSc2nc3ccccc3c(=O)n2C)cc1 | 4.53%
Cc1cc(N/N=C/c2ccc(F)cc2)nc(NCc2ccccc2)n1 | -64.2%
C[C@H]1CCCC(=O)CCCCCc2cc(O)cc(O)c2C(=O)O1 | -0.0905%
CCOC(=O)N1CCN(C(=O)c2cc(COc3cccc(C(F)(F)F)c3)on2)CC1 | -76.7%
O=C(CN1CCC(NC(=O)Nc2ccccc2)CC1)Nc1ccc([N+](=O)[O-])cc1 | -64.4%
O=C(CNC(=O)c1ccccc1F)OCc1nc2ccccc2s1 | 20.6%
O=S(=O)(/N=C(/Nc1ccccc1F)c1ccccc1)c1ccccc1 | 4.57%
CC1CCN(c2nc3ccc(C(=O)O)cc3s2)CC1 | 22.8%
Cc1ccc(Cl)c(OCC(=O)Nc2ccccc2C(=O)NC2CC2)c1 | 3.5%
CN(Cc1ccccc1Cl)C(=O)c1cc2ccccc2o1 | -2.37%
O=c1cc(CN2CCN(c3cccc(C(F)(F)F)c3)CC2)nc2sccn12 | -46.3%
COc1cccc(Cl)c1NC(=O)N1CCN(c2cc(C)nc3ccccc23)CC1 | -75.3%
CCCc1cc(C(=O)NC(C)C2CCCO2)cs1 (stereo not shown) | 7.72%
CC(=O)N1CCN(C(=O)c2ccc(Oc3ccccc3)cc2)CC1 | 19.1%
O=C(C1CCN(S(=O)(=O)c2ccccc2)CC1)N1CCN(Cc2ccc3c(c2)OCO3)CC1 | -28.9%
Cc1cnc(NC(=O)CSc2ccccc2)s1 | 3.88%
